One assay has as its system Plasmodium falciparum NF54-HGL (transmission to Anopheles stephensi). Kind of assay: percentage of barcode signal found in uninfected mosquitoes (transmission-blocking activity); higher = stronger blocking of transmission to mosquito, active = 80 or more. To be noted: 10 µM; gametocyte preincubation time 24 h; readout time post-feed 8 days. The protocol: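 The mixture was fed to Anopheles stephensi in 96-well plates as blood meals tagged with DNA-barcoded Asaia bacteria. Eight days later, mosquitoes were classed infected or uninfected by luminescence (mean + 5 SD of unfed controls). Barcodes were quantified by Luminex MagPlex-TAG in the pooled uninfected and infected Asaia cultures, background-corrected, and the score is % of barcode signal in uninfected mosquitoes = 100*Iu/(Iu+Ii).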
Regarding `COc1ccc(C2=NN(C3CCCCCC3)C(=O)C2(C)C)cc1OCCCCOc1ccc(-c2nn[nH]n2)cc1`, the “percentage of barcode signal found in uninfected mosquitoes” value (“percentage of barcode signal found” below) is 7.2% (inactive).

`Cc1[nH]c2ccccc2c1C(c1cccs1)N1CCN(C)CC1` (stereo not given): the “percentage of barcode signal found” value was 43.7% (inactive). On the same count and under the same terms, the result for `O=C(Nc1ccc(F)c(-c2nc3cc(-c4ccccc4)cnc3[nH]2)c1)N1CCCC1` reads 35.5% (inactive); that for `Cc1ncc(-c2ccnc(Nc3ccc(S(C)(=O)=O)cc3)n2)n1C(C)C`, 82.6% (active). Still for that read-out and setting: the same measure for `COc1ccc(C2=NN(C3CCCCCC3)C(=O)[C@@H]3CC=CC[C@H]23)cc1OCCCCOc1ccc(-c2nn[nH]n2)cc1`: 63.6% (inactive); for `CC(=O)NC[C@H]1CN(c2ccc(N3CCSCC3)c(F)c2)C(=O)O1`: 24.7% (inactive); for `O=C(CCC1CCCCC1)Nc1cccc(-c2nnc(-c3ccco3)o2)c1`: 67.5% (inactive). On the same count and under the same terms, the result for `CN1CCN(c2cc(-c3ccc(F)cc3)nc(-c3ccncc3)n2)CC1` reads 1.2% (inactive); that for `Cc1cccc(NC(=O)c2cc(S(=O)(=O)N(C)c3ccc(F)cc3)ccc2Cl)n1`, 46.1% (inactive).

Take `O=C(NC1CC1)c1ccc(N2CCOc3ccc(Cl)cc32)s1`: the “percentage of barcode signal found” value was 49.7% (inactive).

Regarding `CC1CCCCN1C(=O)NCCc1coc(-c2ccc(F)cc2)n1` (stereo not given), the “percentage of barcode signal found” value is 42% (inactive). The same measure, in the same setting: the same measure for `O=C(NCCc1c[nH]c2ccccc12)c1cc2ccccc2oc1=O`: -1.49% (inactive); for `Cc1ccc2nc(Cl)c(CNCc3cccs3)cc2c1`: 7.16% (inactive). The same measure, in the same setting: the result for `CS(=O)(=O)c1ccc(C(=O)N(CC2CCCO2)c2nc3ccccc3s2)cc1[N+](=O)[O-]` (stereo not given) reads 63.1% (inactive); that for `FC(F)(F)c1cnc(Sc2nnc(-c3ccncc3)o2)c(Cl)c1`, 68.8% (inactive); that for `O=C(Nc1cccnc1)c1c(O)c2cccc3c2n(c1=O)CC3`, 20.2% (inactive). Same read-out and setting: the same measure for `CC1COC2(CCN(c3nc(=O)c4cc(C(F)(F)F)cc([N+](=O)[O-])c4s3)CC2)O1` (stereo not given): 26.7% (inactive); for `CN(C)c1cc(NC(=O)Nc2ccccc2)c2ccccc2n1`: 88.3% (active).

As to `COc1ccc(Nc2ccccc2NC(=O)c2ccc(O)nc2)cc1`, the “percentage of barcode signal found” value was 7.07% (inactive). Still for that read-out and setting: the same measure for `O=C(Nc1nc(-c2ccccn2)cs1)c1cncn1-c1ccccc1`: 21.4% (inactive); for `O=C(C1CCCCC1)N1CC(=O)N2CCc3ccccc3C2C1` (stereo not given): 51.6% (inactive).

Still in this assay, the particulars now being: 20 µM; gametocyte preincubation time 24 h; readout time post-feed 8 days.
As for `CCOc1ccccc1NC(C)C(=O)Nc1cc(C(F)(F)F)ccc1N1CCOCC1` (stereo not given), the “percentage of barcode signal found” value was 40.9% (inactive).

As to `CN1CCN(c2nccc3[nH]c(-c4cccc(F)c4)cc23)CC1`, the “percentage of barcode signal found” value was -0.815% (inactive).

As for `CO[C@H]1/C=C/O[C@@]2(C)Oc3c(C)c(O)c4c(O)c(/c(=C/NN5CCN(C)CC5)c(O)c4c3C2=O)=N\C(=O)/C(C)=C\C=C/[C@H](C)[C@H](O)[C@@H](C)[C@@H](O)[C@@H](C)[C@H](OC(C)=O)[C@@H]1C`, the “percentage of barcode signal found” value is 20.2% (inactive). Same read-out and setting: the result for `CC(=O)N1CCN(c2ccc(Oc3ccc(Cl)cc3O)cc2)CC1` reads 23.4% (inactive). As to `N#CCN(CCCCN1CCN(c2ccc(F)cc2)CC1)C(=O)OCc1ccccc1`, the “percentage of barcode signal found” value was 36.5% (inactive). Regarding `CC(C)(C)n1nc(Cc2ccc(F)c(Cl)c2)c2c(N)ncnc21`, the “percentage of barcode signal found” value is 10.3% (inactive). On the same count and under the same terms, the same measure for `CCC(NC(=O)c1ccccc1NC(=O)c1ccc(C)cc1)C(=O)OC` (stereo not given): 95.2% (active).

`O=C(Nc1cnc2ccccc2c1)c1cccc(-n2cnnn2)c1`: the “percentage of barcode signal found” value is 21.3% (inactive). The same measure, in the same setting: the same measure for `C[C@H](c1ccc2c(c1)CCCC2)N(C)c1ncc2c(N)nc(N)nc2n1`: 0.379% (inactive); for `CC1=Nc2ccc(Cl)cc2C(c2ccccc2)N1CCNC(=O)CN(C)C` (stereo not given): 71.2% (inactive). Still for that read-out and setting: the same measure for `C[C@H](C(N)=O)N1CCCC[C@@H]1c1ccc(OCc2cccc(F)c2)cc1`: 17.3% (inactive). Still for that read-out and setting: the same measure for `O=C(Nc1cccc(Cl)c1)c1cnc(N2CCN(c3ccncc3)CC2)c(Cl)c1`: 56% (inactive); for `CC1(C)Cc2c(c(N3CCOCC3)nc3snc(Br)c23)CO1`: 97% (active); for `Cc1cccc(-c2nc(Nc3ccncn3)c3sccc3n2)n1`: 91.4% (active). As to `CN1CCC(c2cc(-c3ccncc3)c(-c3ccc(F)cc3)[nH]2)CC1`, the “percentage of barcode signal found” value is 78.1% (inactive). Regarding `COc1ccc2nc(C)cc(OCC(=O)Nc3ccccc3OC)c2c1`, the “percentage of barcode signal found” value was 5.42% (inactive). The same measure, in the same setting: the result for `Cc1cnc(N2CCN[C@@H](Cc3ccccc3)C2)nc1Oc1ccc(-n2ccnc2)cc1` reads 87% (active); that for `O=C(NCc1cc(Cl)cc(Cl)c1)c1c(C(F)(F)F)nc2ccccn12`, 20% (inactive). Still for that read-out and setting: the same measure for `CC(C)(C)n1nc(Cc2cccc3ccccc23)c2c(N)ncnc21`: 0.0299% (inactive).

(Values after the supplement of paper PMC8726507.)
